The list is not random: actives were taken first. Their share in the collection is about 17%.
HT1080NT lethal: qHTS for induction of synthetic lethality in tumor cells producing 2HG: qHTS for the HT-1080-NT fibrosarcoma cell line; HT-1080-NT fibrosarcoma viability, CellTiter-Glo ATP luminescence, 48 h; Potency, µM (top dose mostly 46.1 µM), inactives show at the highest dose activity, negative = less viability, actives largely listed as cytotoxic; hit rate 1.6% among 360,000;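 further: NT is the 2HG producing partner of a matched IDH1 knockdown line; 0% = DMSO-treated cells and -100% = media-only wells without cells; nearly all actives have a fitted effect of over 55% in size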
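Viability by CellTiter-Glo luminescence after 48 h compound exposure at 37C of HT-1080-NT cells (750/well, RPMI, 5% FBS). % activity scaled between DMSO wells and medium-only wells, then curve-fitted and categorized by curve class.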
TDP1 cell CPT: qHTS for Inhibitors of human tyrosyl-DNA phosphodiesterase 1 (TDP1): qHTS in cells in presence of CPT | chicken DT40 Tdp1-/-;hTDP1 cells + 20 nM CPT, ATP luminescence, 48 h | Potency, µM (top dose mostly 46.2 µM), for the others: top-dose activity change, negative = growth inhibition, most hits filed as inhibitors | hit rate 12% among 420,000 | AID 686979, 2013; further: on the % scale 0 is the no-effect control and ±100 the full control effect; nearly all actives have a fitted effect of over 55% in size
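Cell growth measured by CellTiter-Glo luminescence after a minimum 48 h, 37 C compound exposure with 20 nM CPT in Tdp1-knockout DT40 cells stably expressing hTDP1, seeded 400/well; qHTS titration format.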
HepG2 tox: qHTS for Inhibitors of TGF-b: Cytotox Counterscreen; HepG2 CAGA-GFP viability, ATP luminescence, 18 h; Potency, µM (titrated, usually from 46.1 µM), for the others: at the highest dose activity change, negative = cytotoxicity, hits mostly cytotoxic; hit rate 0.76% among 410,000
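HepG2 CAGA-GFP cells (1000/well, DMEM with 1% FBS) received compound, then TGF-beta at 500 pg/mL final, and were incubated 18 hours at 37 degrees C. Viability was read by CellTiter-Glo luminescence. Media-only wells were set as complete cell-killing and DMSO as no toxicity.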
TGFb SMAD3 inh: qHTS for Inhibitors of TGF-b; HepG2 CAGA-GFP TGF-b/SMAD3 reporter, GFP fluorescence, 18 h; TGF-beta stimulated, 500 pg/mL final; Potency, µM (highest dose often 46.1 µM), for inactives: top-dose activity, negative = inhibition, hits mostly inhibitors; hit rate 1.2% among 410,000; further: on the % scale 0 is the no-effect control and ±100 the full control effect; nearly all actives have a fitted effect of over 65% in size
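Per well, imaged GFP fluorescence of HEPG2 CAGA-GFP cells gives the signal; cells get compound, then TGF-beta (500 pg/mL final), 18 h at 37 degrees C; %Activity versus -TGF-beta and +DMSO controls.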
DT40 TDP1 no CPT: qHTS for Inhibitors of human tyrosyl-DNA phosphodiesterase 1 (TDP1): qHTS in cells in absence of CPT; DT40 Tdp1-/- hTDP1 cells, no CPT, ATP luminescence, 48 h; AID 686978, 2013; hit rate 15% among 420,000; Potency, µM (doses to about 46.2 µM), inactives show top-dose activity change, negative = growth inhibition, actives largely listed as inhibitors; further: on the % scale 0 is the no-effect control and ±100 the full control effect; nearly all actives have a fitted effect of over 55% in size
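Seeded 400 DT40-hTDP1 cells/well (vehicle DMSO, no 20 nM CPT); pinned compounds; ≥48 hr at 37 °C; CellTiter-Glo luminescence as viability measure.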
HT1080 IDH1KD tx: qHTS for induction of synthetic lethality in tumor cells producing 2HG: qHTS for the HT-1080-IDH1KD cell line. HT-1080 IDH1 knockdown viability, ATP luminescence, 48 h. Potency, µM (titrated, usually from 46.1 µM), without a hit: at the highest dose activity, negative = toxicity, hits mostly cytotoxic. hit rate 2% among 360,000;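 further: 0% = DMSO wells and -100% = cell-free medium wells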
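Luminescent ATP read-out (CellTiter-Glo, 10 min at room temperature) after 48 h compound exposure at 37 °C gave viability of IDH1-knockdown HT-1080 cells. Activity was normalised to DMSO and cell-free wells, then fitted as concentration-response curves.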
Numbers without * were called inactive; ? = inconclusive; nt = not tested or not shown; [ ] = another dose, or the depositor's remark. The call rests on the fitted dose curve; in most records, active means well fitted curve in the direction sought with a large enough effect; inconclusive means small, poorly fitted or top-dose-only effect, or another doubt; inactive means no such curve, though single readings can be large; an effect the other way counts as inactive or inconclusive. Potency means the concentration at half of the fitted maximal effect.

SMILES | HT1080NT lethal | TDP1 cell CPT | HepG2 tox | TGFb SMAD3 inh | DT40 TDP1 no CPT | HT1080 IDH1KD tx
CCOc1ccc(NC(=O)CN(C)C(=O)c2cc(C3CC3)nn2-c2ccccc2)cc1OCC | -1% | ? | -8% | -8% | ? | 3%
O=C(NCC(F)(F)F)c1ccc(S(=O)(=O)N2CCN(C(=O)C3CCCO3)CC2)cc1 (configuration not stated) | -2% | -14% | 0% | 24% | -21% | 6%
COc1ccc2c(c1)[C@@H]1[C@H](CO2)[C@H](c2ccccc2)[C@]2(C)C(=O)Nc3ccc(C)cc3C(=O)N12 | -27% | 18µM* | -13% | ? | ? | -15%
CCOC(=O)C1=C[C@@H](C(C)(C)C)N(S(=O)(=O)c2ccc(C)cc2)[C@H]1c1ccc(Cl)c(Cl)c1 | 15µM* | 16µM* | -28% | ? | 23µM* | 15µM*
COc1ccc(S(=O)(=O)N2CCCOC2CNC(=O)C(=O)NCc2cccnc2)cc1 (configuration not stated) | 6% | 7% | 2% | 0% | -4% | 6%
Cc1cc(C)c2c(=O)cc(C(=O)Nc3ccc(S(=O)(=O)N(C)Cc4ccccc4)cc3)oc2c1 | nt | 5.8µM* | 0% | -1% | ? | nt
CCc1ccc2oc(-c3ccc(NC(=O)c4ccc(OC)c(Br)c4)cc3)nc2c1 | nt | -15% | -20% | -1% | -25% | nt
CCc1nc2ccc(C(=O)N(C)Cc3ccco3)cn2c1N(CC)C(=O)NCCc1ccccc1 | 19% | -28% | -46% | 16% | ? | 8%
CC(C)N(Cc1ccccc1)S(=O)(=O)N(C)C | 1% | -2% | 3% | -20% | -19% | 0%
CC(=O)Nc1ccc(-c2ccnc3c2CC(C(=O)Nc2cccnc2)O3)cc1 (configuration not stated) | 13µM* | 5.2µM* | -1% | 22% | 3.7µM* | 13µM*
Cc1nn(Cc2ccc(Cl)cc2Cl)c(C)c1NC(=O)NC12CC3CC(CC(C3)C1)C2 | -14% | 21µM* | 15% | 0% | 18µM* | 18µM*
Cc1ccc2nc(SCC(=O)NNC(=O)c3ccccc3)[nH]c2c1 | 6% | -13% | -1% | -10% | -5% | 10%
COCCNc1nc(N)c([N+](=O)[O-])c(NCc2ccccc2)n1 | ? | ? | 3% | 0% | ? | -10%
O=c1c2ccccc2nc(-c2ccccc2)n1Cc1ccccc1 | -1% | -20% | -5% | 11% | 26µM* | -3%
CCn1c(=N)c(C(=O)NCc2ccccc2)cc2c(=O)n3cc(C)ccc3nc21 | nt | -3% | 2% | -10% | 2% | nt
CNS(=O)(=O)c1cccc(C(=O)OCc2cc(=O)oc3c(C)c(O)ccc23)c1 | ? | ? | -19% | ? | 18µM* | -17%
CC(C)(C)CC(=O)Nc1nnc(C(F)(F)F)s1 | -14% | -8% | -17% | -1% | -23% | -14%
CCOC(=O)C1CCCN(Cc2ccc(OCC)cc2)C1 (configuration not stated) | 8% | -12% | 4% | -7% | -15% | -11%
C=CS(=O)(=O)N(Cc1ccccc1Br)[C@H](CO)Cc1ccccc1 | ? | 7.9µM* | -68% | ? | 7.1µM* | ?
CC(C)=NNc1nc(-c2ccc([N+](=O)[O-])cc2)cs1 | -5% | ? | -1% | ? | 21µM* | ?
C[C@@H]1CN([C@@H](C)CO)S(=O)(=O)c2ccc(Br)cc2O[C@H]1CN(C)C(=O)Nc1ccc2c(c1)OCO2 | -10% | ? | -30% | -11% | ? | -8%
O=C(NC(=S)Nc1cccc(NC(=S)NC(=O)c2ccco2)n1)c1ccco1 | ? | -18% | 0% | ? | 5.2µM* | ?
CC1CCN(S(=O)(=O)c2cc(F)ccc2CN2C(=O)c3cccnc3C2=O)CC1 | 6% | 1% | 3% | 7% | 6% | 9%
COc1ccccc1N(CC(=O)N/N=C/c1c(O)ccc2ccccc12)S(C)(=O)=O | ? | 5.2µM* | -1% | -20% | 5.8µM* | ?
COc1ccc(NC(=O)CN2CCN(CC(=O)Nc3ccc(OC)cc3)CC2)cc1 | 0% | -13% | 3% | -2% | 0% | 0%
SMILES | HT1080NT lethal | TDP1 cell CPT | HepG2 tox | TGFb SMAD3 inh | DT40 TDP1 no CPT | HT1080 IDH1KD tx
N#Cc1ccc(OCc2nnc(SCC(=O)c3ccccc3)n2-c2ccccc2)cc1 | -7% | 23µM* | 17% | -13% | ? | -8%
COC(=O)c1cc2sccc2n1CC(=O)Nc1ccc(OC)c(OC)c1 | nt | -17% | 6% | 26% | -16% | nt
Cc1cc(C)c(S(=O)(=O)Nc2ccc3c(c2)CCC3)c(C)c1 | 23µM* | ? | -87% | 18µM* | 18µM* | ?
CCC(C)(C)n1nnnc1C(c1cc2ccc(OC)cc2[nH]c1=O)N1CCc2ccccc2C1 (configuration not stated) | -6% | ? | -42% | ? | ? | ?
Cc1ccc(C(=O)NN=Cc2ccc3c(c2)OCO3)cc1 | ? | 17% | 10% | 8% | -24% | ?
O=C(CN(C1CCCCC1)S(=O)(=O)c1ccc(Cl)cc1)NCc1cccnc1 | -2% | ? | -26% | -19% | 16µM* | 3%
O=C(NCCc1ccccc1)C1CCC(Cn2c(=O)c3ccccc3n(Cc3cccc(Cl)c3)c2=O)CC1 (configuration not stated) | 19% | ? | -5% | -16% | 15µM* | 25%
Cc1cc2cc(C(c3nnnn3Cc3ccco3)N3CCc4ccccc43)c(=O)[nH]c2cc1C (configuration not stated) | -16% | ? | -7% | ? | ? | -25%
CCN(CC)CCCn1c(SCC(=O)Nc2cccc(F)c2)nnc1-c1ccoc1C | 0% | 0% | -20% | 0% | 6% | 5%

Assay outcomes from PubChem.
